Measurements taken from the supplement of paper PMC10338343.
± gives the standard deviation.

Tested on: EfPiwi piRISC loaded with piRNA #1 (26 nt)
Experiment: pre-steady-state target cleavage rate (min^-1); auxiliary factor: 500 nM Ephydatia muelleri Gtsf1; guide: piRNA #1 5'p-UGAGGUAGUAGGUUGUAUAGUAUCCA; MIWI and MILI are mouse PIWI proteins and EfPiwi is from a freshwater sponge; tags in brackets are library labels; higher = faster piRNA-guided slicing of the target
Method in brief: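 The pre-steady-state cleavage rate came from a burst-and-steady-state fit to pooled data from three Cleave-'n-Seq trials, in which uncleaved targets were sequenced and normalised to depth and to weakly complementary targets. Each reaction held 0.1 nM transcribed, DNA-blocked target RNA library and 1 nM active affinity-purified piRISC carrying one synthetic guide, with or without 500 nM GTSF1 partner protein, in HEPES–potassium acetate buffer at 33 °C for 0–8 or 0–960 min. k3 was capped at 0.0001 min^-1.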

| Sequence | pre-steady-state target cleavage rate |
| --- | --- |
| GGAGACGAUACUAUACAACCAUACUACCUCA | 0.00938 ± 0.0047 |
| GGAGACCUAACUAUACAACCUAAUACCUCA | 0.00511 ± 0.0036 |
| GGAGUGGAAACUAUACAACCUACUACGUCA | 0.00326 ± 0.0026 |
| GGAGUGGUUACUAUUCAACCUACUACCUCA | 0.00293 ± 0.0021 |
| GGAGACCAUACUAUACAACCAACUACCUCA | 0.00627 ± 0.0022 |
| GGAGUGGAUACAAUACAACCUACAACCUCA | 0.00248 ± 0.0013 |
| GGAGAGGAUACUAUACAAGCUACUAGCUCA | 0.00266 ± 0.0018 |
| GGAGACCUUACUAUACAUCCUACUACCUGA | 0.00345 ± 0.0024 |
| GGAGUGGGUACUAUACAACCUACUACCUCA | 0.00924 ± 0.0037 |
| GGAGUGGAUACUAUACAACGUACUACGUCA | 0.0036 ± 0.0015 |
| GGAGAGGAUACUAUACAACCUACAUACCUCA | 0.00353 ± 0.0021 |
| GGAGUGGAUACUAUACAACCUACUACCUCA [g2:g26:cont:t1A] | 0.176 ± 0.056 |
| GGAGUGGAUACUUUACAUCCUACUACCUCA | 0.0043 ± 0.0029 |
| GGAGUGGAUACUAAACAAGCUACUACCUCA | 0.00401 ± 0.0019 |
| GGAGACCAUACUUUACAACCUACUACCUGA | 0.00591 ± 0.0031 |
| GGAGACCUAACUAUACAAGCUACUACCUGA | 0.00345 ± 0.003 |
| GGAGACCUAUGAAUACAACCUACUACCUCG [g2:g18:cont:t1G] | 0.00485 ± 0.004 |
| GGAGACCUUACUAUACAACCUACUAACCUCA | 0.00393 ± 0.0038 |
| GGAGACGAAACAAUACAACCUACUACCUCA | 0.00789 ± 0.0038 |
| GGAGACCUAACAUAUACAACCUACUACCUCA | 0.0546 ± 0.02 |
| GGAGUGGAUACUAUACAAGCUACUACCUGA | 0.00454 ± 0.0019 |
| GGAGACCUUACUAUACAACCUACUACGUCA | 0.00584 ± 0.0027 |
| GGAGACCUAUCUAUACAACCUACUACCUGA | 0.00569 ± 0.0033 |
